Screening results (PubChem)
Most compounds without a hit are left out; they make up all but 12% or so of the library.
PLK1 PBD block = inhibitors of human PLK1 polo-box domain binding | P53350 | Plk1 PBD binding of FITC phosphopeptide, fluorescence polarization | Potency, µM, actives largely listed as inhibitors | 360,000 tested, 2.8% active | AID 720504; note: series mostly up to about 57 µM; nearly all actives have a fitted effect of over 65% in size
Target sequence (P53350 whole entry, looked up, the tested form may be a part): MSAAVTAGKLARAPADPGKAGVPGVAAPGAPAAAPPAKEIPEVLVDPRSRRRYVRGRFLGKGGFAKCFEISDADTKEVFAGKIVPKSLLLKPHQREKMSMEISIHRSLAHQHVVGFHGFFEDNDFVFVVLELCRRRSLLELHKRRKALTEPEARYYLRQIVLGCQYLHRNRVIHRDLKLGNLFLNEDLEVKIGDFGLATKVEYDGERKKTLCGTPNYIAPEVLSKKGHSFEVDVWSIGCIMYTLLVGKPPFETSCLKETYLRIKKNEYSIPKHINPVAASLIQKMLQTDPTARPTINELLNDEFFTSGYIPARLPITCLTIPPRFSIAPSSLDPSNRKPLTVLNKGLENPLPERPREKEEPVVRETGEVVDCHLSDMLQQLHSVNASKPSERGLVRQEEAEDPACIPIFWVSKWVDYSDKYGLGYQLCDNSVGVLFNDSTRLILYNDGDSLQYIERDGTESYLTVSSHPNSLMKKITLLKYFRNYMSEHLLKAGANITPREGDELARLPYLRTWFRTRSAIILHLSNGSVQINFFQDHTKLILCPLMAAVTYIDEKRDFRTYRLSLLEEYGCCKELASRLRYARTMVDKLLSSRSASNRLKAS
HP1b chromo inh = inhibitors of HP1-beta chromodomain binding to methylated histone tails. P83916. AlphaScreen HP1-beta / biotin-H3K9me3 peptide binding. Potency, µM (titrated, usually from 114 µM), usual class: inhibitors. 390,000 tested, 0.56% active. AID 540317; note: nearly all actives have a fitted effect of over 70% in size
Target sequence (P83916 whole entry, looked up): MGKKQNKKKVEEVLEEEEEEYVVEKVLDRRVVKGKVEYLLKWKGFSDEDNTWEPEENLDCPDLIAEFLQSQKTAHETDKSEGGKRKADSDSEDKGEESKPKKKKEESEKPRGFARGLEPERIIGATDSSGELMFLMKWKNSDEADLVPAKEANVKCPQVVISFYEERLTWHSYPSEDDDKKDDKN
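AlphaScreen: HP1-beta (50 nM) preformed 30 min with biotin-H3(1-18)K9me3 peptide (50 nM) in PBS pH 7.4, 0.01% Tween-20. Compound added for 30 min at RT, then streptavidin donor/nickel chelate acceptor beads (10 ug/mL) for 30 min.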
G9a block = G9a (human) methyltransferase inhibition. G9a H3K9 monomethylation, AlphaScreen, 2 h. Potency, µM (doses to about 102 µM), usual class: inhibitors. 350,000 tested, 8.8% active; note: nearly all actives have a fitted effect of over 75% in size
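Readings reflect AlphaScreen signal from monomethyl-H3K9 antibody detection. HMT at 20 nM; substrate b-H3K9 500 nM; cofactor SAM 20 uM; 2 h RT reaction; compounds tested as titrations in qHTS with 15 min preincubation.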
Sfp PPTase inh = Sfp phosphopantetheinyl transferase inhibition; Q9F4F7; Biochemical Sfp PPTase activity, qHTS; Potency, µM, hits mostly inhibitors; 310,000 tested, 3.5% active;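 note: the enzyme is Sfp with the accession as filed and its product quenches rhodamine fluorescence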
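Reaction rates are the 30-min fluorescence difference (ex 525, em 598 nm) in wells containing 15 nM Sfp, 5 uM rhodamine-CoA and 12.5 uM BHQ-2-YbbR at pH 7.6 with 10 mM MgCl2.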
BAZ2B inh = BAZ2B (human) inhibition; Q9UIF8; AlphaScreen BAZ2B-H3K14Ac peptide displacement; Potency, µM (series often up to 114 µM), hits mostly inhibitors; 360,000 tested, 4.4% active; AID 504333; note: nearly all actives have a fitted effect of over 60% in size
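Inhibition is scored as reduced AlphaScreen emission. The BAZ2B/b-H3(5-23)K14Ac complex (50 nM each) in PBS pH 7.4, 0.01% Tween-20 meets compound (up to 110 uM) for 30 min at RT before bead addition.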
JMJD2A Tudor inh = inhibitors of human JMJD2A Tudor domain. O75164. AlphaScreen JMJD2A-Tudor / H3K4me3 peptide binding. Potency, µM (doses to about 114 µM), usual class: inhibitors. 390,000 tested, 4.4% active; note: nearly all actives have a fitted effect of over 50% in size
Of the large screens only hits and unclear results are named; the others gave an inactive call. Calls come from the whole dose curve; as a rule, active = well fitted curve in the direction sought with a large enough effect; inconclusive = small, poorly fitted or top-dose-only effect, or another doubt; inactive = no such curve, though single readings can be large; an effect the other way counts as inactive or inconclusive.

CCCn1c(N)c(N(CCOC)C(=O)c2ccc(N(C)S(=O)(=O)c3ccc(C)cc3)cc2)c(=O)[nH]c1=O	G9a block 1µM, BAZ2B inh inconclusive (no result: Sfp PPTase inh)
CN(Cc1ccccc1)c1ccc(N2C(=O)CCC2=O)cc1[N+](=O)[O-]	BAZ2B inh inconclusive, JMJD2A Tudor inh inconclusive
Cc1ccccc1NC(=S)NCc1ccc2[nH]c3c(c2c1)CCCC3	HP1b chromo inh inconclusive, G9a block 40µM, BAZ2B inh 40µM, JMJD2A Tudor inh 40µM
COc1ccc(CNC(=O)C2Cc3cc(S(=O)(=O)N4CCCC4)ccc3N2C(C)=O)c(OC)c1 (stereo not given)	G9a block 22µM, BAZ2B inh inconclusive
Nc1c(C(=O)Nn2cnnc2)cc([N+](=O)[O-])cc1[N+](=O)[O-]	G9a block 50µM (no result: PLK1 PBD block, HP1b chromo inh, JMJD2A Tudor inh)
CCN(CC)S(=O)(=O)c1cccc(-c2nc3n(n2)Cc2ccccc2-3)c1	G9a block 50µM
COc1ccc(N=CC2=C(O)c3ccccc3C2=O)c(OC)c1	G9a block inconclusive, BAZ2B inh inconclusive
Cc1cc(/C=N/n2c(COc3ccccc3)nc3ccccc3c2=O)c(O)c([N+](=O)[O-])c1	PLK1 PBD block inconclusive, HP1b chromo inh inconclusive, BAZ2B inh 4.5µM, JMJD2A Tudor inh 13µM
N/C(=N\NC(=O)c1cccs1)c1cc2cc(Cl)ccc2oc1=O	PLK1 PBD block 23.8µM, JMJD2A Tudor inh inconclusive
Cc1noc(C)c1COC(=O)CCN1c2ccccc2Sc2ccccc21	PLK1 PBD block 21.2µM, JMJD2A Tudor inh inconclusive
CC[C@H]1C2=C3C(CC[C@H]4C(OCc5ccc(F)cc5C(F)(F)F)OC[C@](C)([C@@H]34)N(C(=O)OC(C)(C)C)C2)C2COC(=O)OCC21 (stereo not given in full)	none (no result: PLK1 PBD block, HP1b chromo inh, G9a block, BAZ2B inh, JMJD2A Tudor inh)
COc1cc(C2Nc3cccc4cccc(c34)N2)ccc1OC(C)=O	PLK1 PBD block 26.7µM, G9a block 14.1µM, BAZ2B inh inconclusive, JMJD2A Tudor inh 56.2µM
CCCc1nc2sc3c(c2c(=O)n1NC(=O)CCC(=O)OC)CCCC3	none
CCN1CCN(C(=O)c2ccccc2Nc2ccc(SC(F)F)cc2)CC1	G9a block 50µM
Cc1ccc(C2NC(=O)c3c(sc4c3CCN(C)C4)N2)s1 (stereo not given)	G9a block inconclusive, JMJD2A Tudor inh inconclusive
Cn1c(SCc2ccccc2)nnc1C1CCCNC1 (stereo not given)	G9a block inconclusive, BAZ2B inh inconclusive, JMJD2A Tudor inh inconclusive
Cc1nn2c(C)c(C(=O)N3CCN(c4ccc(Cl)cc4)CC3)cnc2c1-c1ccc(F)cc1	none (no result: PLK1 PBD block, Sfp PPTase inh)
COC(=O)NNC(=S)Nc1ccc(Br)cc1	G9a block 50µM
CC(C)(C)c1ccc2c(S(=O)(=O)O)c(C(C)(C)C)ccc2c1	none (no result: PLK1 PBD block, HP1b chromo inh, BAZ2B inh, JMJD2A Tudor inh)
O=C(c1ccco1)[C@@H]1[C@@H]2C(=O)N(c3ccc(F)cc3)C(=O)[C@@H]2C2c3ccccc3C=CN21 (stereo not given in full)	G9a block 3.16µM, BAZ2B inh inconclusive (no result: PLK1 PBD block, HP1b chromo inh, JMJD2A Tudor inh)
CC(=O)Nc1cc2c(c([N+](=O)[O-])c1C)C(C)(C)CC2(C)C	none (no result: G9a block, Sfp PPTase inh, BAZ2B inh)
CC(C)(C)N=C1NN=C(c2ccc(S(=O)(=O)N3CCCCC3)cc2)CS1	G9a block 35µM (no result: Sfp PPTase inh)
CCC(=O)N1CCN=C1SCc1cccc(C(F)(F)F)c1	none (no result: G9a block)
COc1ccccc1-c1nc(NCc2cnc(C)cn2)c2ccccc2n1	Sfp PPTase inh 50µM (no result: PLK1 PBD block, HP1b chromo inh, G9a block, BAZ2B inh, JMJD2A Tudor inh)
COc1ccccc1N1CCN(C(=O)c2ccc3[nH]c4c(c3c2)CC(C)CC4)CC1 (stereo not given)	HP1b chromo inh inconclusive, G9a block inconclusive, BAZ2B inh 40µM, JMJD2A Tudor inh inconclusive
CN1C(=O)/C(=C2\SC(=S)N(CC3CCCO3)C2=O)c2ccccc21 (stereo not given)	G9a block inconclusive (no result: PLK1 PBD block, HP1b chromo inh, JMJD2A Tudor inh)
CC(=O)C1=C(O)C(=O)N(c2ccc(O)cc2)C1c1ccccc1[N+](=O)[O-] (stereo not given)	G9a block 14.1µM, Sfp PPTase inh 35.5µM
Cc1ccc(Sc2cc(NCCCO)c([N+](=O)[O-])c3nonc23)cc1	PLK1 PBD block 24µM, G9a block 50µM
COc1cc(/C=C/C(=O)Nc2cc(C(F)(F)F)ccc2Cl)cc(OC)c1OC	PLK1 PBD block 27µM
O=c1ccc(-c2ccc(S(=O)(=O)Nc3cccc([N+](=O)[O-])c3)s2)n[nH]1	G9a block 71µM
Cc1ccc(N2C(=O)c3ccccc3C2C(=O)c2ccc(C)c(C)c2O)cc1 (stereo not given)	HP1b chromo inh inconclusive, Sfp PPTase inh inconclusive, JMJD2A Tudor inh 50µM (no result: G9a block)
CCn1c(SCC(=O)NCCc2ccccc2)nc2sc3c(c2c1=O)CCN(C)C3	G9a block inconclusive
CC1CCC/C(=C\Nc2ccccc2C(=O)O)C1=O (stereo not given)	G9a block 45µM, BAZ2B inh inconclusive
CCOC(=O)Cc1csc(NC(=O)CCCc2ccccc2)n1	G9a block 50µM, Sfp PPTase inh inconclusive
O=C(NC1CCCCC1)C1CCCN(S(=O)(=O)c2cccc3cccnc23)C1 (stereo not given)	none
CCOC(=O)c1c(-n2cnnn2)sc2c1CCCC2	none
CCCCOc1ccccc1N1CCN(CCCN2C(=O)C3CCCN3C2=O)CC1 (stereo not given)	G9a block inconclusive
COc1ccc(OC)c(CCNC(=O)Cn2nc(C)n3c(cc4sccc43)c2=O)c1	none (no result: PLK1 PBD block, Sfp PPTase inh)
O=S(=O)(c1ccc2ccccc2c1)N1CCN(C2CCN(Cc3ccccc3)CC2)CC1	G9a block 5µM, Sfp PPTase inh inconclusive, BAZ2B inh 28µM, JMJD2A Tudor inh 0.89µM
O=C(C1=C(O)C(=O)N(CCN2CCOCC2)C1c1ccc([N+](=O)[O-])cc1)c1cc2ccccc2o1 (stereo not given)	G9a block 39.8µM
Cc1ccc(C(=O)N(Cc2cccnc2)Cc2cc3cc(C)ccc3n3nnnc23)cc1	none (no result: G9a block)
C#CCOCCOCCOCCNc1nc(N2CCN(C(=O)C([C@@H](C)CC)n3cc(C(N)CC(C)C)nn3)CC2)nc(N2CCN(C(=O)[C@H](CCC(=O)O)n3cc(C(N)CC(C)C)nn3)CC2)n1 (stereo not given in full)	BAZ2B inh 79µM, JMJD2A Tudor inh 79µM
O=C(CSc1nnc2n1CCCN2)c1ccc(Cl)cc1	none
COCCCNC(=O)c1cc2cc(Br)ccc2oc1=O	none
O=C(Nc1nccs1)c1ccccn1	G9a block inconclusive, Sfp PPTase inh 79.4µM, JMJD2A Tudor inh 79.4µM (no result: BAZ2B inh)
CC1CCC(N2CC(=O)N(C3CCCCC3)C(c3ccc(F)cc3)C2=O)CC1 (stereo not given)	none (no result: PLK1 PBD block, Sfp PPTase inh)
CCc1cccc(OCCCCN(CC)CC)c1	BAZ2B inh inconclusive, JMJD2A Tudor inh 3.5µM
